Test results reported in PubChem BioAssay (EPA / NIEHS).
Inconclusive results are not listed. Calls of active or inactive are those of the source. The calls were made as follows, unless noted: active = hit-call score of the fitted dose curve at least 0.9, where 1 is the maximum; inconclusive = response in the unintended direction; inactive = score below 0.9.

What was measured:
[1] = molecular target: Estrogen-related receptor gamma (Homo sapiens) (UniProt P62508); experiment: ATG_ERRg_TRANS: Attagene TRANS-FACTORIAL HepG2 Assay for human Estrogen-Related Receptor gamma (ERRg) (AID 2282977); details: HepG2 Attagene TRANS reporter, ERRg transactivation;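 also: hits increase reporter signal over DMSO so potencies reflect activators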
In short: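 Transient HepG2 transfectants, 24 h compound exposure, GAL4-UAS reporter mRNA by RT-PCR/6-FAM labelling/capillary electrophoresis; positive direction vs DMSO.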

[2] = molecular target: Glucocorticoid receptor (Homo sapiens) (UniProt P04150); experiment: ATG_GR_TRANS: Attagene TRANS-FACTORIAL HepG2 Assay for human Glucocorticoid Receptor (GR) (AID 2282978); details: HepG2 Attagene TRANS GR reporter, mRNA transcription;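 also: activators score as hits since higher reporter transcript over DMSO is fitted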
In short: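 Transiently transfected HepG2 cells express chimeric NR-GAL4 proteins acting on GAL4-UAS reporter units. Compounds are applied for 24 h. mRNA induction over DMSO is measured by capillary electrophoresis.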

[3] = molecular target: Oxysterols receptor LXR-alpha (Homo sapiens) (UniProt Q13133); experiment: ATG_LXRa_TRANS: Attagene TRANS-FACTORIAL HepG2 Assay for human Liver X Receptor alpha (LXRa) (AID 2282980); details: HepG2 Attagene TRANS reporter, LXRa transactivation
In short: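 HepG2 cells were transiently transfected with multiplexed reporter units driven by chimeric LXRa–GAL4 fusion proteins, then dosed for 24 h. Reporter mRNA was quantified by RT-PCR, fluorescent labelling and capillary electrophoresis; gain of signal fitted against DMSO baseline.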

[4] = molecular target: Hepatocyte nuclear factor 4-alpha (Homo sapiens) (UniProt P41235); experiment: ATG_HNF4a_TRANS: Attagene TRANS-FACTORIAL HepG2 Assay for human Hepatocyte Nuclear Factor 4 alpha (HNF4a) (AID 2282982); details: HepG2 HNF4a transactivation reporter, mRNA readout
In short: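 Transfected HepG2 reporter cells are dosed for 24 h; reporter RNA is reverse-transcribed, amplified, fluorescently labelled and HpaI-digested before CE sizing. Positive-direction fit against DMSO.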

[5] = ATG_M_32_TRANS: Attagene TRANS-FACTORIAL HepG2 Assay for M32 Transcription Factor (Internal Marker) (AID 2282984); details: HepG2 Attagene TRANS M32 internal marker reporter
In short: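 Using transiently transfected HepG2 cells exposed to test chemicals for 24 h, reporter transcripts are converted to labelled cDNA fragments and quantified by capillary electrophoresis. DMSO defines the activity baseline.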

[6] = molecular target: Nuclear receptor subfamily 4 group A member 2 (Homo sapiens) (UniProt P43354); experiment: ATG_NURR1_TRANS: Attagene TRANS-FACTORIAL HepG2 Assay for human Nuclear Receptor Related Protein 1 (NURR1) (AID 2282985); details: HepG2 Attagene TRANS reporter, mRNA readout
In short: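 Cells: HepG2, transiently transfected. Exposure: 24 h. Detection: fluorescence of labelled RT-PCR products separated by capillary electrophoresis; upward fit versus DMSO.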

[7] = molecular target: Oxysterols receptor LXR-beta (Homo sapiens) (UniProt P55055); experiment: ATG_LXRb_TRANS: Attagene TRANS-FACTORIAL HepG2 Assay for human Liver X Receptor beta (LXRb) (AID 2282981); details: HepG2 Attagene TRANS GAL4-LXRb reporter, mRNA
In short: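 Cells: HepG2, transiently transfected with GAL4-UAS reporter units plus LXRb-Gal4 fusion. Treatment: 24 h. Detection: reporter mRNA by RT-PCR, 6-FAM labelling, HpaI digestion, capillary electrophoresis.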

[8] = ATG_M_06_TRANS: Attagene TRANS-FACTORIAL HepG2 Assay for M06 Transcription Factor (Internal Marker) (AID 2282983); details: HepG2 Attagene TRANS M06 internal marker reporter;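 also: reporter transcript level by RT-PCR then capillary electrophoresis fluorescence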
In short: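 HepG2 cells transiently transfected with multiplexed GAL4-UAS reporter transcription units; after 24 h compound exposure, reporter mRNA measured by RT-PCR, FAM-labelled primer extension, HpaI digestion and capillary electrophoresis. Gain-of-signal fitted versus DMSO baseline; background control readout.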

[9] = molecular target: Transcriptional activator Myb (Homo sapiens) (UniProt P10242); experiment: ATG_Myb_CIS: Attagene CIS-FACTORIAL HepG2 Assay for human Myeloblastosis (Myb) Proto-Oncogene Transcription Factor (AID 2282986; active = hit-call score of the fitted dose curve at least 0.9, where 1 is the maximum; inactive = score below 0.9); details: HepG2 Attagene CIS-FACTORIAL Myb reporter transcription; actives raise or lower the signal
In short: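 Using HepG2 liver cells bearing transiently transfected cis-promoter reporter constructs, the assay measures induction or loss of reporter mRNA after 24 hours of dosing. Detection used fluorescently labeled RT-PCR products separated by capillary electrophoresis.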

[10] = molecular target: Bile acid receptor (Homo sapiens) (UniProt Q96RI1); experiment: ATG_FXR_TRANS: Attagene TRANS-FACTORIAL HepG2 Assay for Farnesoid X Receptor (FXR) (AID 2282979); details: HepG2 Attagene TRANS FXR-GAL4 reporter transcription;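 also: hits raise reporter mRNA above DMSO so AC50 marks FXR activation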
In short: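 HepG2 cells transiently transfected with reporter constructs in which a chimeric FXR-GAL4 protein drives a GAL4-UAS reporter; 24 h compound exposure. Reporter mRNA measured by RT-PCR, FAM labelling, HpaI digestion and capillary electrophoresis; gain-of-signal versus DMSO.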

Chain of Hepatocyte nuclear factor 4-alpha (Homo sapiens) (P41235 whole entry, looked up): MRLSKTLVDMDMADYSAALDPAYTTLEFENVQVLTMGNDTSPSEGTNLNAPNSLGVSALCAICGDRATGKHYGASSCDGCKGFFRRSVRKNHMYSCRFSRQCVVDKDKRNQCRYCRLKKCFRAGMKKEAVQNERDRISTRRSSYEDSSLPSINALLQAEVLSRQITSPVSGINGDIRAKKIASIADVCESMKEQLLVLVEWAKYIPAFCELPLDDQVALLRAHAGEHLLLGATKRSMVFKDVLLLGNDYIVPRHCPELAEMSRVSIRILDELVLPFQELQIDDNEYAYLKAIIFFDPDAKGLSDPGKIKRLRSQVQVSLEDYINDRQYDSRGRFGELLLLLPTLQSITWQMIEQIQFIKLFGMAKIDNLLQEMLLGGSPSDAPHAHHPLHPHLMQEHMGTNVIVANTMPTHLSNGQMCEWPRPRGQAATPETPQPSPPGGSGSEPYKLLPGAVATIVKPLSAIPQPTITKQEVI
Chain of Transcriptional activator Myb (Homo sapiens) (P10242 whole entry, looked up): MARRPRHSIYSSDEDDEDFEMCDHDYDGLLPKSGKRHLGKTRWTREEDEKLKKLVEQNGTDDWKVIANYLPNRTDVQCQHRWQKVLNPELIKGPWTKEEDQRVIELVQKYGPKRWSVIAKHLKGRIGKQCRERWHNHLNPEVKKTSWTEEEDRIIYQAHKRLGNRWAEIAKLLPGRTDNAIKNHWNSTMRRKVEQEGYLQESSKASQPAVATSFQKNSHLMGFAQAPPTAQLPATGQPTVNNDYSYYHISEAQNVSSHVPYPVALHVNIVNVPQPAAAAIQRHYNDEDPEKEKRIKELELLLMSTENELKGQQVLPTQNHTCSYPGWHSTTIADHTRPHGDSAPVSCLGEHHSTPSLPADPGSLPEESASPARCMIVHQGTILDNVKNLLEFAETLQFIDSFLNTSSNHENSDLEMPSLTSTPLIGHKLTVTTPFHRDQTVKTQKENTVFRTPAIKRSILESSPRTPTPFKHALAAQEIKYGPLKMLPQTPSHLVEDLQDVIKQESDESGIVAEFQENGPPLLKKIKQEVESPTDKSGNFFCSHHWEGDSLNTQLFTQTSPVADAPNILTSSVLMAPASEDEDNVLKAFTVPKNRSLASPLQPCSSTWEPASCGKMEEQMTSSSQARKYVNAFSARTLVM
Chain of Bile acid receptor (Homo sapiens) (Q96RI1 whole entry, looked up, the tested form may be a part): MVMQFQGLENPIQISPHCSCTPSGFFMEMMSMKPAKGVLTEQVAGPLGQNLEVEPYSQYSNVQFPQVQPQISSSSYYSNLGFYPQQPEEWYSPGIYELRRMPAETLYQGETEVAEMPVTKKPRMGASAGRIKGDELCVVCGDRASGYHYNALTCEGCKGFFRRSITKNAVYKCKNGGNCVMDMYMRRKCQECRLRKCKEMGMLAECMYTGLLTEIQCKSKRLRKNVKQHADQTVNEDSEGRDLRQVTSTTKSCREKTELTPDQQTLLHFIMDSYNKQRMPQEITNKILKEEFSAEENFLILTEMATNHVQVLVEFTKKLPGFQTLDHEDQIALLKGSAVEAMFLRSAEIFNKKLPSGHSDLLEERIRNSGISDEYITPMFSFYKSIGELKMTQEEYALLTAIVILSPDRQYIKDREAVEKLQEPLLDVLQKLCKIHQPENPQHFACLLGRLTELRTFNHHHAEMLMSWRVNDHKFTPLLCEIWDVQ
Chain of Estrogen-related receptor gamma (Homo sapiens) (P62508 whole entry, looked up, the tested form may be a part): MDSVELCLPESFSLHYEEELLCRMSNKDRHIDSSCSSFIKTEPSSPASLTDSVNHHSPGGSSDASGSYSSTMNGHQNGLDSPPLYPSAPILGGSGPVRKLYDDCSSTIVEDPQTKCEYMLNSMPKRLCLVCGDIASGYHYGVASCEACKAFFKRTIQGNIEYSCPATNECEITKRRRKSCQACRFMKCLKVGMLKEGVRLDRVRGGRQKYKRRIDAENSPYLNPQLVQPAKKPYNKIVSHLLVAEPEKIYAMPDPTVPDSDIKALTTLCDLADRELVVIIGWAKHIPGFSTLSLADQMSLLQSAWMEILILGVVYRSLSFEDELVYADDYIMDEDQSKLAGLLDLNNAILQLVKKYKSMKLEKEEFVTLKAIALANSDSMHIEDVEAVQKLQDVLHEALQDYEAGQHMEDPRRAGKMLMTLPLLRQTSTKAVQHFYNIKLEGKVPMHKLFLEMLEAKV
Chain of Oxysterols receptor LXR-beta (Homo sapiens) (P55055 whole entry, looked up, the tested form may be a part): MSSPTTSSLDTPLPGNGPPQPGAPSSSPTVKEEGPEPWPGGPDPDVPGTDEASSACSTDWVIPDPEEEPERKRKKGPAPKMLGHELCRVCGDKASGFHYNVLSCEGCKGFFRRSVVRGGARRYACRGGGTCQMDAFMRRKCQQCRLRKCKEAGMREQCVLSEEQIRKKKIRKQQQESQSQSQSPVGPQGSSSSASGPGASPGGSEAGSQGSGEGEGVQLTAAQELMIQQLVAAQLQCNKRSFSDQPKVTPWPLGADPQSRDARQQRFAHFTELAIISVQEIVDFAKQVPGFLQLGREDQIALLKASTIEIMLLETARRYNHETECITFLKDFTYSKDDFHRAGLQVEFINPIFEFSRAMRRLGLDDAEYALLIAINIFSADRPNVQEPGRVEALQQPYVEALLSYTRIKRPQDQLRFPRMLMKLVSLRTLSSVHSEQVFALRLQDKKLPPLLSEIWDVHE
Chain of Oxysterols receptor LXR-alpha (Homo sapiens) (Q13133 whole entry, looked up, the tested form may be a part): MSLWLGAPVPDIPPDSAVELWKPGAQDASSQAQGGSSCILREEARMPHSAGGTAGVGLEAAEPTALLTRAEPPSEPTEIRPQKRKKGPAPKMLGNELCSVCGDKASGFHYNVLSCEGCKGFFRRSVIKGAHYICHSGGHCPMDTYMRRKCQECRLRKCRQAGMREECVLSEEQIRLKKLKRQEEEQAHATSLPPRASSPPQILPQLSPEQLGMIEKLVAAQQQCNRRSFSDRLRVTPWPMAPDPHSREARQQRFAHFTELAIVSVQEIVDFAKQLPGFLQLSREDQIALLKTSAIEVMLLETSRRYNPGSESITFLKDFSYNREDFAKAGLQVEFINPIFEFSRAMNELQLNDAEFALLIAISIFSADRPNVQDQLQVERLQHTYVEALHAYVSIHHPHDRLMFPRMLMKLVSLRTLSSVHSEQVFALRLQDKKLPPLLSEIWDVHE
Chain of Glucocorticoid receptor (Homo sapiens) (P04150 whole entry, looked up, the tested form may be a part): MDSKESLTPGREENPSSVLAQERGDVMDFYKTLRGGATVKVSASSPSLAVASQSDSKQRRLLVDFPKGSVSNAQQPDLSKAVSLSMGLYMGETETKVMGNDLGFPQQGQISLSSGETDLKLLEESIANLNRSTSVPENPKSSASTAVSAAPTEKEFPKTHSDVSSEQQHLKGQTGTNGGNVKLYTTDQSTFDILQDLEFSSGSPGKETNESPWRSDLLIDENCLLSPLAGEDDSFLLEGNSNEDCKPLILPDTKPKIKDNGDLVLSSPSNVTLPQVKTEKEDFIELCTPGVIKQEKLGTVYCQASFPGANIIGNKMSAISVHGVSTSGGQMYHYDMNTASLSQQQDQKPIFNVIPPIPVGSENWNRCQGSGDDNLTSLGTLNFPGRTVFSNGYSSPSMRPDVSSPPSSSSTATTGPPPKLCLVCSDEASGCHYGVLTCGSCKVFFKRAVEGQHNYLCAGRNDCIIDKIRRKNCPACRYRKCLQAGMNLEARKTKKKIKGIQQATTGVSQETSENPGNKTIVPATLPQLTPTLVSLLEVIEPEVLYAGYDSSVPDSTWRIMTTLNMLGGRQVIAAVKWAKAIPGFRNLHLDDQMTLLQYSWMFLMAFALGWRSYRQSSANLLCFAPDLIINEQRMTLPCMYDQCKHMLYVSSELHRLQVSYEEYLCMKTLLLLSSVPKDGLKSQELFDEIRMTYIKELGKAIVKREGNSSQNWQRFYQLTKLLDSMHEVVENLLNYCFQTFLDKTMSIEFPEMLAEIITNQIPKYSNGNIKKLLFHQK
Chain of Nuclear receptor subfamily 4 group A member 2 (Homo sapiens) (P43354 whole entry, looked up): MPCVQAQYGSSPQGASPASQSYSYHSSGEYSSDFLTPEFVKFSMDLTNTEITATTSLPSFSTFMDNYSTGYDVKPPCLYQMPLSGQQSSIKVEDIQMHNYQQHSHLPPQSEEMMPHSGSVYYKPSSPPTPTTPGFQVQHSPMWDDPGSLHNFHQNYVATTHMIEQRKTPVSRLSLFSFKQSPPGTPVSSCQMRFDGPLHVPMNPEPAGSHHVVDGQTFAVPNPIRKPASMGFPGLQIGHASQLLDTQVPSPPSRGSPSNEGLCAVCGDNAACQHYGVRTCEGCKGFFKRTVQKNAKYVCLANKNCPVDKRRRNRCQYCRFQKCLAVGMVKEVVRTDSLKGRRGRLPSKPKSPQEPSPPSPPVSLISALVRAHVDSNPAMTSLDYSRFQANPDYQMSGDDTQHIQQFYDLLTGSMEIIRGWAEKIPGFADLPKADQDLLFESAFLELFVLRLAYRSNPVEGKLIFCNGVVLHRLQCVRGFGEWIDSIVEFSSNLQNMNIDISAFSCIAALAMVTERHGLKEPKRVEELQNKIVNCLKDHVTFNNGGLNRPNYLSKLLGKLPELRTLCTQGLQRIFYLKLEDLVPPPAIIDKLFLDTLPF

CCc1cccc(C)c1N
outcome [1]: inactive | outcome [2]: inactive | outcome [3]: inactive | outcome [4]: inactive | outcome [5]: inactive | outcome [6]: inactive

CC1=CC(C)C(C=O)CC1 (centres undefined)
outcome [1]: inactive | outcome [2]: inactive | outcome [7]: inactive | outcome [4]: inactive | outcome [8]: inactive | outcome [5]: inactive | outcome [6]: inactive | outcome [9]: inactive

Cn1ccnc1
outcome [1]: inactive | outcome [2]: inactive | outcome [10]: inactive | outcome [5]: inactive | outcome [6]: inactive | outcome [9]: inactive

CC(CCC(=O)O)(c1ccc(O)cc1)c1ccc(O)cc1
outcome [1]: inactive | outcome [2]: inactive | outcome [7]: inactive | outcome [4]: inactive | outcome [8]: inactive | outcome [5]: inactive | outcome [6]: inactive | outcome [9]: inactive

c1ccc2cnccc2c1
outcome [1]: inactive | outcome [2]: inactive | outcome [7]: inactive | outcome [4]: inactive | outcome [8]: inactive | outcome [9]: inactive

COC(=O)c1ccc(C(=O)OC)c(C(=O)OC)c1
outcome [1]: inactive | outcome [3]: inactive | outcome [7]: inactive | outcome [4]: inactive | outcome [8]: inactive | outcome [5]: inactive | outcome [6]: inactive

C[N+](C)(C)CCCNS(=O)(=O)C(F)(F)C(F)(F)C(F)(F)C(F)(F)C(F)(F)C(F)(F)C(F)(F)C(F)(F)F
outcome [2]: inactive | outcome [10]: inactive | outcome [4]: inactive | outcome [8]: inactive | outcome [6]: inactive

COc1ccc(C(=O)c2ccccc2)c(O)c1
outcome [2]: inactive | outcome [10]: inactive | outcome [7]: inactive | outcome [8]: inactive | outcome [5]: inactive | outcome [6]: inactive | outcome [9]: inactive

CCCCCCCCCCCCc1ccc(O)cc1
outcome [2]: inactive | outcome [10]: inactive | AC50 [7]: 15.1 µM (active) | outcome [8]: inactive | outcome [5]: inactive | outcome [6]: inactive | outcome [9]: inactive

CCC(C)c1ccccc1 (centres undefined)
outcome [2]: inactive | outcome [10]: inactive | outcome [3]: inactive | outcome [7]: inactive | outcome [8]: inactive | outcome [5]: inactive | outcome [9]: inactive

O=C1CCCN1C1CCCCC1
outcome [1]: inactive | outcome [10]: inactive | outcome [9]: inactive

c1ccc(-c2nc3ccccc3[nH]2)cc1
outcome [2]: inactive | outcome [10]: inactive | outcome [3]: inactive | outcome [7]: inactive | outcome [4]: inactive | outcome [8]: inactive | outcome [5]: inactive | outcome [6]: inactive

CCC1COC(=O)O1 (centres undefined)
outcome [2]: inactive | outcome [10]: inactive | outcome [3]: inactive | outcome [7]: inactive | outcome [8]: inactive | outcome [5]: inactive | outcome [9]: inactive

C=C(C)C(=O)OCCCCCCCCCCCC
outcome [1]: inactive | outcome [4]: inactive | outcome [5]: inactive | outcome [6]: inactive | outcome [9]: inactive

CCc1cccc(CC)c1
outcome [2]: inactive | outcome [10]: inactive | outcome [3]: inactive | outcome [8]: inactive | outcome [9]: inactive

CC(=O)CCC=C(C)C
outcome [1]: inactive | outcome [8]: inactive | outcome [9]: inactive

[Cl][Eu]([Cl])[Cl]
outcome [2]: inactive | outcome [10]: inactive | outcome [8]: inactive | outcome [9]: inactive

CC1(C)CCC[C@]2(C)[C@H]3CC(=O)O[C@]3(C)CC[C@@H]12
outcome [2]: inactive | outcome [10]: inactive | outcome [3]: inactive | outcome [7]: inactive | outcome [5]: inactive | outcome [9]: inactive

CN1CCN(C)CC1
outcome [2]: inactive | outcome [10]: inactive | outcome [7]: inactive | outcome [4]: inactive | outcome [6]: inactive | outcome [9]: inactive

CCCCCCCC(=O)OCC(COC(=O)CCCCCCC)OC(=O)CCCCCCC
outcome [2]: inactive | outcome [10]: inactive | outcome [3]: inactive | outcome [7]: inactive | outcome [8]: inactive | outcome [6]: inactive | outcome [9]: inactive

CCN1CCCC1=O
outcome [2]: inactive | outcome [10]: inactive | outcome [3]: inactive | outcome [8]: inactive | outcome [5]: inactive | outcome [6]: inactive | outcome [9]: inactive

C/C=C/C=C/CCCCCCCO
outcome [2]: inactive | outcome [10]: inactive | outcome [3]: inactive | outcome [7]: inactive | outcome [4]: inactive | AC50 [5]: 100 µM (active) | outcome [6]: inactive | outcome [9]: inactive

CC(C)OC(=O)c1ccccc1
outcome [1]: inactive | outcome [4]: inactive | outcome [8]: inactive | outcome [9]: inactive

N=C1C=CC(=C(c2ccc(N)cc2)c2ccc(N)cc2)C=C1
outcome [1]: inactive | outcome [8]: inactive | outcome [5]: inactive | outcome [6]: inactive | AC50 [9]: 24.9 µM (active)

CC(C)(C)C1CCC(=O)CC1
outcome [2]: inactive | outcome [10]: inactive | outcome [3]: inactive | outcome [7]: inactive | outcome [5]: inactive | outcome [9]: inactive

Fc1ccc(Br)cc1
outcome [1]: inactive | outcome [3]: inactive | outcome [7]: inactive | outcome [5]: inactive | outcome [6]: inactive | outcome [9]: inactive

C=CCCCCCCCCC=O
outcome [1]: inactive | outcome [3]: inactive | outcome [4]: inactive | outcome [8]: inactive | outcome [5]: inactive | outcome [6]: inactive

C=C(C)C(=O)OCC(O)COc1ccc(C(C)(C)c2ccc(OCC(O)COC(=O)C(=C)C)cc2)cc1 (centres undefined)
outcome [1]: inactive | outcome [4]: inactive | outcome [5]: inactive | AC50 [6]: 27.4 µM (active) | AC50 [9]: 158 µM (active)

CC/C=C\C/C=C\C/C=C\CCCCCCCC(=O)OC
outcome [2]: inactive | outcome [10]: inactive | outcome [4]: inactive | outcome [5]: inactive | outcome [6]: inactive | outcome [9]: inactive

CCNc1nc(NC(C)(C)C)nc(OC)n1
outcome [2]: inactive | outcome [10]: inactive | outcome [7]: inactive | outcome [9]: inactive

CCCCCOC(=O)CCCCC
outcome [1]: inactive | outcome [3]: inactive | outcome [9]: inactive

C=CC(=O)OCCCCCCOC(=O)C=C
outcome [1]: inactive | outcome [3]: inactive | outcome [7]: inactive | outcome [4]: inactive | outcome [8]: inactive | outcome [5]: inactive | outcome [6]: inactive

CC12CCC(CC1)C(C)(C)O2
outcome [2]: inactive | outcome [10]: inactive | outcome [4]: inactive | outcome [8]: inactive | outcome [6]: inactive | outcome [9]: inactive

Nc1ccc(O)c([N+](=O)[O-])c1
outcome [1]: inactive | outcome [3]: inactive | outcome [7]: inactive | outcome [4]: inactive | outcome [8]: inactive | outcome [9]: inactive

CC1(C)[C@@H]2CC[C@@]1(C)C(=O)C2
outcome [1]: inactive | outcome [5]: inactive | outcome [6]: inactive | outcome [9]: inactive

CCC(C)C(=O)OC (centres undefined)
outcome [2]: inactive | outcome [10]: inactive | outcome [4]: inactive | outcome [8]: inactive | outcome [5]: inactive

O=C(O)CC(C(=O)O)S(=O)(=O)O (centres undefined)
outcome [1]: inactive | outcome [5]: inactive | outcome [9]: inactive

Cn1cccc1
outcome [1]: inactive | outcome [3]: inactive | outcome [4]: inactive | outcome [5]: inactive

c1ccc2sc(SSN3CCOCC3)nc2c1
outcome [1]: inactive | outcome [3]: inactive | outcome [7]: inactive | outcome [4]: inactive | outcome [8]: inactive | outcome [5]: inactive | outcome [6]: inactive | outcome [9]: inactive
